The results in this text go back to article PMC5540273 (PLoS ONE, 2017).

Details in all cases: concentration: 1 μM, replicates: in singlicate; n = 1
The test system of test [1] is ACVR2A.
Test [2] relates to ACVR2B.
Test [3] has as its system ACVRL1.
Test [4] relates to T1, ADCK3.
T1 construct: gene CABC1

For test [5], the system named is ADCK4.
Test [6] relates to AKT1.
In test [7] the test system is AKT2.
For test [8], the system named is AKT3.
In test [9] the test system is ALK.
Test [10] concerns T2, AMPK-alpha1.
T2 construct: gene PRKAA1

In test [11] the test system is T3, AMPK-alpha2.
T3 construct: gene PRKAA2

For test [12], the system named is ANKK1.
For test [13], the system named is T4, ARK5.
T4 construct: gene NUAK1

The test system of test [14] is T5, ASK1.
T5 construct: gene MAP3K5

Test [15] relates to T6, ASK2.
T6 construct: gene MAP3K6

For test [16], the system named is AURKA.
In test [17] the test system is AURKB.
Test [18] relates to AURKC.
In test [19] the test system is AXL.
Test [20] concerns T7, BIKE.
T7 construct: gene BMP2K
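Further: KINOMEscan kinase panel screen.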

Take `Cc1nnc(-c2ccc(C)c(-c3ccc(C(=O)Nc4ccc(NS(C)(=O)=O)cc4)cc3)c2)o1` [GW702865]: the “%Inh” value in test [1] worked out at 0%; in test [2], 0%; in test [3] it was 0%; in [4], 20%; in [5], 14%; in test [6] it was 0%. Also, the “%Inh” value in test [7] came out at 12%; in test [8], 0%; in [9] it was 6%; in [10], 17%; in test [11] it was 1%; in test [12], 14%. In addition, the “%Inh” value in [13] is reported as 0%; in test [14], 0%; in [15], 0%; in [16] it was 30%; in [17], 8%; in test [18], 3%. Further, the “%Inh” value in [19] worked out at 1%; in test [20], 7%.
As to `CN1c2ccc(NCc3ccc(F)cc3)cc2-c2c(cnn2C)S1(=O)=O`, the “%Inh” value in test [1] was determined as 0%; in [2] it was 0%; in test [3], 7%; in test [4] it was 10%; in [5] it was 0%; in test [6], 4%. Moreover, the “%Inh” value turned out to be 7% in test [7]; 0% in [8]; 13% in [9]; 0% in test [10]; 0% in test [11]; 0% in test [12]. Besides, the “%Inh” value in [13] is on record as 0%; in [14], 0%; in test [15], 0%; in test [16], 0%; in [17], 14%; in [18], 0%. The “%Inh” value in [19] and in test [20] was 0% throughout.
As for `CCn1cnc2c(N)ncnc21` [GW345098], the “%Inh” value in test [1] was 0%; in test [2], 0%; in test [3] it was 8%; in test [4], 19%; in [5], 0%; in [6] it was 0%. For the same molecule, the “%Inh” value in test [7] is 0%; in test [8], 0%; in [9], 0%; in test [10], 29%; in [11], 0%; in test [12], 0%. Moreover, the “%Inh” value in [13] turned out to be 0%; in test [14], 15%; in test [15] it was 0%; in test [16] it was 4%; in test [17], 6%; in [18], 4%. Besides, the entries for the “%Inh” value in test [19] and in test [20] were 0% and 5%, respectively.
`O=C(c1ccc(-c2cc(-c3c[nH]nc3-c3ccccn3)ccn2)cc1)N1CCOCC1` [GW812171]: the “%Inh” value came to 0% in [1]; 0% in test [2]; 0% in test [3]; 0% in test [4]; 0% in test [5]; 5% in test [6]. The “%Inh” value in test [7] is recorded as 0%; in test [8] it was 0%; in test [9] it was 5%; in test [10] it was 19%; in test [11], 22%; in test [12], 14%. The “%Inh” value in test [13] worked out at 0%; in test [14] it was 0%; in test [15], 0%; in test [16], 13%; in [17], 33%; in test [18] it was 0%. Moreover, the “%Inh” value in test [19] and in [20] was 0% throughout.
Turning to `COc1ccc(Nc2ncc(C#N)c(Nc3ccccc3C(N)=O)n2)cc1N1CCN(C)CC1.Cl` [GSK1558669], the “%Inh” value in test [1] is 0%; in [2] it was 0%; in [3], 0%; in test [4], 0%; in test [5], 52%; in [6], 8%. Also, the “%Inh” value was found to be 63% in test [7]; 0% in [8]; 95.7% in test [9]; 97.3% in test [10]; 99.8% in test [11]; 52% in test [12]. The “%Inh” value in test [13] was determined as 100%; in test [14], 0%; in test [15], 22%; in [16] it was 99.9%; in test [17], 99.9%; in test [18] it was 100%. Also, the “%Inh” value in test [19] is recorded as 98.9%; in test [20] it was 100%.
On to `COc1ccc(S(=O)(=O)NC2CCN(c3cc(C)nc(Nc4cccc(C#N)c4)n3)CC2)cc1.O=C(O)C(F)(F)F` [GSK1653539], for which the “%Inh” value in test [1] was 0%; in test [2], 0%; in test [3] it was 0%; in test [4], 20%; in [5], 35%; in [6], 0%. Besides, the “%Inh” value amounted to 0% in test [7]; 0% in test [8]; 5% in [9]; 0% in [10]; 0% in test [11]; 14% in test [12]. In addition, the “%Inh” value in [13] is 8%; in test [14], 0%; in [15] it was 0%; in test [16], 2%; in [17] it was 7%; in test [18] it was 0%. Also, the “%Inh” value in [19] was 0%; in [20], 5%.
For `Cc1c2ccc(N(C)c3ccnc(Nc4cccc(S(N)(=O)=O)c4)n3)cc2nn1Cc1ccccc1.Cl.Cl` [GW787226], the “%Inh” value in test [1] turned out to be 0%; in [2], 0%; in test [3], 12%; in [4], 0%; in [5], 0%; in test [6] it was 0%. In addition, the “%Inh” value in test [7] came to 0%; in [8], 0%; in [9], 0%; in test [10], 17%; in test [11] it was 0%; in test [12] it was 0%. Besides, the “%Inh” value in [13] was determined as 0%; in test [14], 0%; in test [15], 0%; in test [16] it was 29%; in [17], 54%; in test [18] it was 38%. Besides, the “%Inh” value in test [19] worked out at 73%; in test [20], 0%.
